Compound activity from PubChem BioAssay.
This excerpt belongs to a sample that is enriched for hits.
Shiga inhibitor = blocks Shiga toxin action in Vero cells; Vero cells, Shiga toxin protein synthesis inhibition reporter; 290,000 tested, 9.2% active; inhibition, % at 38.7 µM; in the data active = inhibition mostly above about 28%, no sharp cut-off; inactive = mostly below about 43%; also: 0% is about no effect
FBPA Giardia inh = inhibitors of Giardia lamblia fructose-1,6-bisphosphate aldolase. purified Giardia FBPA. Potency, µM (series often up to 59.6 µM), for the others: at the highest dose activity, negative = inhibition, usual class: inhibitors. 290,000 tested, 0.71% active; also: potency is read from the fitted curve at half-maximal effect; % is scaled to controls: 0 for no effect and ±100 for the full control effect; nearly all actives have a fitted effect of over 55% in size
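40 nM FBPA preincubated 10 min at RT with compound (up to 57.5 uM final), then substrate plus GAPDH/TPI/NAD/arsenate coupling and diaphorase/resazurin added. Fluorescence read after 20 min at RT, 525/598 nm.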
Tb PYK inh = T. brucei pyruvate kinase inhibition | TbPYK enzyme, Kinase-Glo Plus ATP luminescence, 45 min | Q57TT1 | Potency, µM (highest dose often 76.8 µM), without a hit: top-dose activity, negative = inhibition, usual class: inhibitors | 410,000 tested, 0.12% active | AID 624173; also: potency is read from the fitted curve at half-maximal effect; % is scaled to controls: 0 for no effect and ±100 for the full control effect; nearly all actives have a fitted effect of over 50% in size
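ADP (130 uM final) triggers the TbPYK reaction after compound addition; incubation is 45 min at room temperature. Kinase-Glo Plus is then added and luminescence imaged. Normalized data are fitted to concentration-effect curves.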
CHX counter = counter-screen hit for Shiga toxin inhibitors, cycloheximide. cell reporter, cycloheximide protein synthesis inhibition counterscreen. max response, %. 300,000 tested, 12% active. AID 2314; in the data active = max response mostly above about 13%, no sharp cut-off; inactive = mostly below about 14%; also: read at 38.3 µM for the half of the compounds with a filed dose; 0% is about no effect
Sm TGR block = S. mansoni TGR enzyme inhibition. Q962Y6. purified TGR, DTNB reduction, TNB absorbance 405 nm. Potency, µM (doses to about 114 µM), for the others: top-dose activity change, negative = inhibition, usual class: inhibitors. 360,000 tested, 3% active; also: potency is read from the fitted curve at half-maximal effect; % is scaled to controls: 0 for no effect and ±100 for the full control effect; nearly all actives have a fitted effect of over 60% in size
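First, TGR (20 nM dispensed) and NADPH were mixed with compound. Second, a 15 min room-temperature incubation followed. Third, further NADPH and then DTNB were added to start the reaction. Finally, TNB absorbance was monitored kinetically.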
LmPK inhibitor = inhibitors of Leishmania mexicana pyruvate kinase; 290,000 tested, 0.37% active; Q27686; AID 1721; Potency, µM (titrated, usually from 57.5 µM), for the others: top-dose activity change, negative = inhibition, hits mostly inhibitors; purified LmPK, Kinase-Glo ATP luminescence, 1 h; also: potency is read from the fitted curve at half-maximal effect; % is scaled to controls: 0 for no effect and ±100 for the full control effect
Target sequence (Q27686 whole entry, looked up): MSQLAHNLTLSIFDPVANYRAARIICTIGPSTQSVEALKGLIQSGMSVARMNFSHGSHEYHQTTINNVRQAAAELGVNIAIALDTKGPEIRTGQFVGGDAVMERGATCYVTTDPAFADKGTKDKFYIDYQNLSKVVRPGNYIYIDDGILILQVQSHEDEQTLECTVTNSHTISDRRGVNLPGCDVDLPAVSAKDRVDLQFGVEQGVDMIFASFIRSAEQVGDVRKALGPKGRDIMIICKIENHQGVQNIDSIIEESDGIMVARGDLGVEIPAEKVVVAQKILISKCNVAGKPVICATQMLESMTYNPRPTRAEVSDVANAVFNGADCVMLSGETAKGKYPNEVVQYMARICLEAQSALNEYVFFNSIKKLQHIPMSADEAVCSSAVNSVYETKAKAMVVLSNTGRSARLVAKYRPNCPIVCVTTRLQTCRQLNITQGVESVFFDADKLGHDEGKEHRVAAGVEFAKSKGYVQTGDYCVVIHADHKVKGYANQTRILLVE
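Purified LmPK (0.1 nM) with 0.5 mM PEP and 0.1 mM ADP in imidazole buffer pH 7.2 with MgCl2/KCl, 1 h at room temperature. ATP formed was read by luciferase luminescence and normalized to no-enzyme and uninhibited controls.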
* marks the source's active call; other numbers are inactive results; ? = inconclusive; . = not tested or not shown; [ ] = dose if it differs, or a comment. Unless noted, calls follow the shape of the dose curve; as a rule, active = well fitted curve in the direction sought with a large enough effect; inconclusive = small, poorly fitted or top-dose-only effect, or another doubt; inactive = no such curve, though single readings can be large; an effect the other way counts as inactive or inconclusive.

SMILES | Shiga inhibitor | FBPA Giardia inh | Tb PYK inh | CHX counter | Sm TGR block | LmPK inhibitor
Cc1ccc(/C=N/N2CCN(Cc3ccccc3)CC2)s1 | 70.0* | 12.6% | 1.8% | 50.6* | 13.8% | 0.5%
CCCCOc1ccc(C(=O)Nc2ccc(OCC(=O)N3CCOCC3)cc2)cc1 | 51.2* | -3.1% | 0.5% | 25.7* | ? | 2.3%
CC(/C=C/c1ccccc1)=N\NC(=O)CNC(=O)c1ccccc1Cl | -11.5 | 4.3% | -5.5% | 10.1* | 7.4% | -2.7%
CCOC(=O)c1cc(-c2ccccc2)n(CCC(=O)NC2CCCCC2)c1C | . | . | -2.7% | . | 16.5% | .
CCN1CCN(c2ccc(NC(=O)c3cccnc3)cc2Cl)CC1 | 16.2 | -2.8% | 1.9% | 10.8* | 0.0% | 1.2%
CNc1ccccc1C(=O)OCC(=O)c1ccccc1 | 32.6* | -0.9%[12.9 µM] | 0.7% | 45.5* | -10.8% | -7.0%
COC(=O)c1cc(N2C(=O)C3C(C2=O)C2(C)C=CC3(C)O2)ccc1Cl (stereo not drawn) | -9.1 | 0.5% | . | 10.6 | ? | -5.3%
O=C(Nc1nccs1)c1ccc(COc2ccccc2)o1 | 83.8* | 3.5% | -4.4% | 50.2* | -19.8% | -0.5%
Cc1ccc(NC(=O)O/N=C/c2ccc(N(C)C)cc2)cc1 | 22.4 | -7.7% | -8.9% | 21.3* | 1.5% | 4.5%
CNC1=C(Br)C(=O)c2ccncc2C1=O | . | 3.3% | . | . | . | .
Cc1ccc(S(=O)(=O)Oc2ccccc2)cc1 | . | . | -0.9% | . | . | .
COc1cc(NC(=O)CCC(=O)c2cccs2)cc(OC)c1 | -14.9 | . | -3.7% | 6.5 | 6.0% | -9.5%
Nc1ccc2c(c1)COc1ccccc1O2 | 88.0* | -6.4% | -11.3% | 15.9* | 0.5% | -2.9%
Cc1ccccc1S(=O)Cc1ccc(C(=O)N2CCN(c3cccc(C)c3C)CC2)o1 (stereo not drawn) | . | . | 5.5% | . | 3.2% | .
CC(C)=NNc1nc(-c2ccccc2)cs1 | 65.9 | -4.5% | -5.3% | 22.2* | -4.2% | 2.4%
COc1ccc(OC)c(C2=Nn3c(nnc3-c3ccccc3O)SC2)c1 | 0.6 | -11.0% | . | 4.4 | . | .
N[C@H]1CCN(O)C1=O | 2.3 | 11.7% | . | 14.8 | . | .
COc1ccc2c(c1OC)C(=O)N(c1cccc(C)c1)C2 | 49.1* | 1.2% | -15.9% | 41.0* | -2.6% | 14.1µM*
Cc1c(C(=O)Nc2ccc3c(c2)OCCO3)cnn1C | 77.6* | -2.2% | 0.7% | 47.5* | -9.2% | -4.0%
CC[C@@H](NCCCn1cnc2c(SC)ncnc21)c1ccccc1 | . | . | -2.7% | . | . | .
O=C(C1CCN(c2nnc(-n3cccc3)s2)CC1)N1CCCCC1 | 20.4 | 7.2% | -1.7% | 20.4* | -25.6% | -6.1%
Cc1ccc2[nH]c3c(=O)n(CC(=O)N(CCN(C)C)Cc4ccccc4)ncc3c2c1 | . | . | 3.4% | . | 12.1% | .
CN1C(=O)CN(CCN2CC(=O)N(C)C(=O)C2)CC1=O | . | . | 0.8% | . | . | .
Cc1cc(Cl)cc2sc(NC(=O)C3CC3)nc12 | 14.7 | 4.0% | -3.0% | 10.8* | 2.3% | 2.0%
CCOC(=O)C1CCN(C(=O)Nc2ccc3nc(-c4ccco4)c(-c4ccco4)nc3c2)CC1 | 38.8 | ? | ? | -1.6 | 0.708µM* | -6.8%
SMILES | Shiga inhibitor | FBPA Giardia inh | Tb PYK inh | CHX counter | Sm TGR block | LmPK inhibitor
CC(C)N=C1NN=C(c2cccs2)C(CC(=O)O)S1 (stereo not drawn) | -0.3 | -28.6% | -18.5% | -1.3 | 15.8µM* | -1.1%
CC(=O)N(C)c1ccc(NC(=S)NC(=O)/C=C/c2ccco2)cc1 | 0.8 | -16.8% | 6.2% | 7.7 | 28.2µM* | -4.3%
CCC(Oc1ccc(F)cc1)C(=O)Nc1nc2c(s1)CCCC2 (stereo not drawn) | . | . | -1.5% | . | 7.3% | .
CCOC(=O)C1CCN(C(=O)CSCc2nc(-c3ccc(OCC)cc3)oc2C)CC1 | -4.0 | 3.0% | 0.5% | 15.4* | -17.5% | 0.4%
CCN1C(=O)[C@H]2[C@@H](c3ccc(-c4ccc5c(c4)OCO5)c(OC)c3)N[C@@](Cc3ccccc3)(C(=O)OC)[C@H]2C1=O | . | . | 0.7% | . | -23.5% | .
Cc1cccc(NS(=O)(=O)c2ccc(C)c(C(=O)N(C)C3CCN(C)CC3)c2)c1 | . | . | -7.4% | . | -9.5% | .
COc1ccc(OCc2cc(C(=O)NCc3cccc(C)n3)no2)c(Cl)c1 | 137.9* | . | 0.7% | 60.7* | -32.8% | -5.8%
CC(C)CC(C(=O)NCc1ccc(F)cc1)N1Cc2ccccc2C1=O (stereo not drawn) | . | . | 1.9% | . | -5.3% | .
O=C(NC(=S)Nc1cccc(O)c1)C1CCCCC1 | . | . | -2.6% | . | . | .
Cc1ccc(NC(=O)c2sc3nc(N4CCOCC4)c4c(c3c2N)CC(C)(C)OC4)cc1 | 6.5 | ? | -13.6% | 22.3* | -3.8% | -8.8%
COc1cccc(OCc2cc(C(=O)NCc3ccccn3)no2)c1 | 70.3* | 9.2% | 3.7% | 61.8* | 6.5% | 4.1%
c1ccc2c(C(c3nnnn3-c3ccc4c(c3)OCCO4)N3CCCCC3)ccnc2c1 (stereo not drawn) | . | . | 4.1% | . | . | .
COC(=O)c1c(NC(C)=O)sc2c1CCCCC2 | 11.2 | 0.8% | -14.9% | 0.1 | -2.4% | 2.5%
CC(C)=NNc1nc(-c2ccc(N3C(=O)CCC3=O)cc2)cs1 | 14.1 | ? | -4.2% | 20.0* | ? | 3.5%
Cc1cccc(N2CCN(C(=O)CN3C(=O)COc4ccc(S(=O)(=O)N5CCC(C)CC5)cc43)CC2)c1C | . | . | -2.3% | . | 2.8% | .
NS(=O)(=O)c1cccc(NC(=O)CSc2nnc(NC3CC3)s2)c1 | . | . | 2.5% | . | . | .
CCCn1c(=O)sc2cc(NC(=O)c3ccccc3OCC)ccc21 | . | . | 1.3% | . | 0.0% | .
O=C(Nc1cccc(-c2nc3cc(Cl)ccc3o2)c1)c1ccc(F)cc1 | . | . | 4.2% | . | ? | .
O=C(NCCc1c[nH]c2ccccc12)Nc1ccccc1C(F)(F)F | . | . | 0.3% | . | -0.8% | .
CCc1ccc(-n2cnc3cc(C(=O)NCc4ccc(C)cc4)ccc32)cc1 | . | . | 0.0% | . | -2.0% | .
CCOc1ccc(CCNC(=O)CSc2nnnn2-c2ccccc2)cc1OCC | . | . | 7.7% | . | -9.8% | .
Cc1csc2c(=O)sc(NC(=O)c3ccc(F)cc3Cl)nc12 | 2.2 | 2.7% | -6.7% | -1.1 | 7.0% | 4.1%
COc1ccc(-c2nc3cc(C(C)C)ccc3o2)cc1NC(=O)c1ccc(C)c(Cl)c1 | . | . | -2.1% | . | 22.4% | .
